AmpC inh detg: qHTS Inhibitors of AmpC Beta-Lactamase (assay with detergent) | AmpC hydrolysis of nitrocefin, absorbance 480 nm, 0.01% Triton | AID 485294, 2010 | 370,000 tested, 0.041% active | Potency, µM (series often up to 114 µM), for the others: at the highest dose activity change, negative = inhibition, usual class: inhibitors | P00811;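 note: 0% = no-compound wells and -100% = no-enzyme wells; nearly all actives have a fitted effect of over 25% in size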
Target sequence (P00811 whole entry, looked up): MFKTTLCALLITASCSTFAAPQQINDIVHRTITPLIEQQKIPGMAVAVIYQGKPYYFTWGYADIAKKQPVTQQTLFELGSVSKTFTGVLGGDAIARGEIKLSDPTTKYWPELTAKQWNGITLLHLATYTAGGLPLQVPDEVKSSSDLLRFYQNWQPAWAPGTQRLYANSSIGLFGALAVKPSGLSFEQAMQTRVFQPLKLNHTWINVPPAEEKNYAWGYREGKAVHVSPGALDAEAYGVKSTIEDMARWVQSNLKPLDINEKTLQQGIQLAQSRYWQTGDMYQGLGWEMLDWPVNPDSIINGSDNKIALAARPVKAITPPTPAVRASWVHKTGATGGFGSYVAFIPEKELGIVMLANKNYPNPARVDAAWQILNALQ
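20 mM phosphate pH 7.0 + 0.01% (detergent screen) or 0.0001% Triton X-100; 5.3 nM AmpC reagent; cpd preinc 15 min RT; nitrocefin (800 uM stock) to start; A480 q20 s × 4 min; Activity was normalised to no-enzyme and no-compound control wells.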
AmpC no deterg: qHTS Inhibitors of AmpC Beta-Lactamase (assay without detergent); P00811; AmpC nitrocefin hydrolysis, absorbance 480 nm, 0.0001% Triton; Potency, µM (highest dose often 57.1 µM), for inactives: at the highest dose activity change, negative = inhibition, usual class: inhibitors; 330,000 tested, 0.52% active;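 note: plate controls were no compound for no effect and no enzyme for full effect; nearly all actives have a fitted effect of over 20% in size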
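AmpC (5.3 nM in the dispensed reagent) in 20 mM phosphate pH 7.0 with 0.01% (detergent screen) or 0.0001% Triton X-100 was preincubated with compounds for 15 min at room temperature. Nitrocefin was then added from an 800 uM solution, and hydrolysis was followed at 480 nm.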
AMA1-RON2 inh: qHTS for Inhibitors of AMA1-RON; Towards Development of Antimalarial Drug Lead: Primary Screen. 360,000 tested, 0.2% active. Plasmodium falciparum AMA1 (3D7) - RON2 peptide interaction. Potency, µM (series often up to 58.2 µM), without a hit: at the highest dose activity change, negative = inhibition, actives largely listed as inhibitors. AlphaScreen AMA1-biotinylated RON2 peptide binding;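 note: 0% = vehicle wells and -100% = peptide control; nearly all actives have a fitted effect of over 45% in size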
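AMA1 (3D7) with his tag at 25 nM final met compounds first, then biotinylated RON2 peptide at 25 nM; detection used donor plus acceptor beads, 10 µg/mL apiece, read by AlphaScreen after 30 min at room temperature.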
Vaccinia mCherry: qHTS for Stage-Specific Inhibitors of Vaccinia Orthopoxvirus: mCherry Reporter Primary qHTS; 310,000 tested, 0.63% active; Potency, µM (series often up to 36.5 µM), for inactives: at the highest dose activity change, negative = inhibition, hits mostly inhibitors; Vaccinia virus mCherry reporter infection, fluorescence; calls by dose curve; tested in A549 cells; note: % is set by controls: 0 for no effect and ±100 for the full control effect; nearly all actives have a fitted effect of over 35% in size
VACV Venus inh: qHTS for Stage-Specific Inhibitors of Vaccinia Orthopoxvirus: Venus Reporter Primary qHTS; Potency, µM (series often up to 36.5 µM), inactives show top-dose activity change, negative = inhibition, hits mostly inhibitors; 330,000 tested, 0.46% active; Vaccinia virus Venus reporter expression, fluorescence; AID 720580, 2013; calls by dose curve; tested in A549 cells; note: % is set by controls: 0 for no effect and ±100 for the full control effect; nearly all actives have a fitted effect of over 30% in size
SARS PLP yeast: qHTS of Yeast-based Assay for SARS-CoV PLP. S. cerevisiae expressing SARS-CoV PLpro, growth rescue. Potency, µM (series often up to 32.9 µM), inactives show at the top dose activity, positive = growth rescue, hits mostly activators. 330,000 tested, 0.19% active. AID 485353, 2010; calls by dose curve; note: 0% is about no effect; nearly all actives have a fitted effect of over 55% in size
* hit, by the source's call; i = inactive; ? = inconclusive; / = not tested or not shown; ! = a repeat was not active; [ ] = dose if it differs, or a comment. Shown are actives, neighbours in structure and some others; about 1.3% of the full set was active somewhere. Unless noted, calls come from the whole dose curve; as a rule, active = well fitted curve in the direction sought with a large enough effect; inconclusive = small, poorly fitted or top-dose-only effect, or another doubt; inactive = no such curve, though single readings can be large; an effect the other way counts as inactive or inconclusive. Potency is the fitted concentration of half-maximal effect.

SMILES	AmpC inh detg	AmpC no deterg	AMA1-RON2 inh	Vaccinia mCherry	VACV Venus inh	SARS PLP yeast
CCC(=O)N1c2ccccc2CC1C(=O)NCc1ccccc1Cl (stereo not given)	11.2%	/	/	1.7%	6.9%	/
C/C(=N/NC(=O)c1ccncc1)c1ccc(NC(=O)c2ccc(Cl)cc2Cl)cc1	-3.1%	-9.9%	19.8%	-13.6%	-5.2%	-2.6%
Cc1cccc(NC(=O)/C=C/c2ccc([N+](=O)[O-])s2)c1	0.7%	-30.2%	-13.7%	-21.7%	-2.9%	-6.2%
COc1cc(-c2ccc(Cl)cn2)cc2c1OCCN(S(=O)(=O)C[C@]13CC[C@H](CC1=O)C3(C)C)C2	/	/	/	-18.0%	-7.7%	/
COc1cc(OC)c(NC2=CC(=O)C(=O)c3ccccc32)cc1Cl	1.3%	-18.1%	-14.7%	0.891µM*	3.16µM*	-0.7%
O=C(Cn1nc2ccccc2n1)N1CCOc2ccc(CN3CCc4sccc4C3)cc2C1	/	/	/	-3.7%	6.0%	/
NC(=S)N/N=C/c1ccccc1OCCSc1ccc(Cl)cc1	-2.5%	-16.2%	35.7%	0.0891µM*	0.316µM*	11.1%
O=C(NCc1ccc(Cl)c(Cl)c1)c1ccco1	-12.8%	-18.7%	0.0%	-11.6%[1.46 µM]	-20.2%	-12.4%
O=Nc1ccc(/C=C/c2ccnc3ccccc23)cc1	/	/	/	-13.9%	-10.7%	/
CC(=NNC(=O)c1ccncc1)c1ccccc1O	/	/	62.7%	1.12µM*	?	/
O=C(COc1ccccc1C(=O)Nc1ccccc1)Nc1cccc([N+](=O)[O-])c1	/	/	/	?	-29.8%	/
Cc1ccc(C(=O)NCCc2nnc3n2CCN(Cc2ccnc4ccccc24)CC3)c(C)c1	/	/	/	-13.2%	-13.5%	/
COc1cc(=O)n2c(c1C(=O)NC(C)c1ccco1)CCN(Cc1ccccc1Cl)CC2 (stereo not given)	/	/	/	i	0.0%	/
COC(=O)[C@@H]1CCCN1Cc1ccc2c(c1)CN(Cc1coc3ccc(C)cc3c1=O)CCO2	/	/	/	-14.9%	-10.3%	/
Cc1cc(C)cc(NS(=O)(=O)c2ccc3[nH]cc(C(=O)NCc4ccco4)c(=O)c3c2)c1	-9.7%	15.8µM*	8.3%	10µM*	11.2µM*	10.2%
CS(=O)(=O)c1nc(-c2ccc(F)cc2)cc(C(F)(F)F)n1	5.8%	0.2%	18.2%	?	?	-5.7%
CC(=O)c1ccccc1-c1ccc2c(c1)CC(CNC(=O)C[C@@H]1C[C@@H](C)NC(=S)N1)O2 (stereo not given in full)	/	/	/	-10.6%	1.2%	/
CCN(CC)c1ccc(CNc2ccc3c(c2)ncn3C(C)(C)C)cc1	0.7%	46.3%	28.2µM*	?	-15.7%	-0.4%
CC(C)C(NS(C)(=O)=O)c1nnc2n1CCN(Cc1ccc(C#CC(C)(C)O)cc1)CC2 (stereo not given)	/	/	/	-13.2%	-3.1%	/
Cc1c(Br)c(O)c(Br)c2sc(=O)oc12	-3.9%	20µM*	?	/	/	-1.1%
O=C1c2ccccc2NC(c2ccc(Cl)cc2Cl)N1O (stereo not given)	-1.1%	26.0%	-2.9%	/	-8.2%	14.1µM*
C=C[C@H]1CN2CC[C@H]1C[C@H]2[C@H](OC(=O)OCC)c1ccnc2ccc(OC)cc12	/	/	/	-17.3%	-13.5%	/
Cc1ccc(C(=O)NNC(=O)c2ccccc2O)cc1S(=O)(=O)N1CCCCC1	?	8.91µM*	132.0%	-16.3%	?	2.7%
COC(=O)c1cc(NC(=O)c2cccc(C(F)(F)F)c2)c(=O)oc1C/C=N/OCc1cccc(Cl)c1Cl	-7.9%	7.94µM*	28.8%	i	10.7%	-5.2%
CCC1CN(CCNC(=O)c2cccnc2OC)Cc2cc(OC)ccc2O1 (stereo not given)	/	/	/	-13.4%	-1.0%	/
C#CCOCCOCCOCCNc1nc(N2CCN(C(=O)CCCCCCCCCCNC(=O)[C@H](CCCCN)n3cc(C)nn3)CC2)nc(N2CCN(C(=O)CCCCCCCCCCNC(=O)[C@H](CCCN=C(N)N)n3cc(C[C@@H](C)CC)nn3)CC2)n1	1.0%	332.6%	?	?	10µM*	-12.6%
